Source: PubChem BioAssay (NCI)
This is part of a sample that, as a whole, favours compounds with a hit. Of some 79,000 tested, about 15% had one in any assay. Unmarked numbers belong to inactive results. Active and inactive are the calls of the source. No stated cut-off is given here; in the data, active means growth inhibition above about 70%; inactive means the rest.

What was measured:
[1] = NCI Yeast Anticancer Drug Screen. Data for the rad50 strain (AID 155);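 further: 0% = growth of vehicle-only cultures of the same strain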; conditions: S. cerevisiae rad50 strain growth inhibition, stronger effect = higher value
Outline: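 Genetically altered yeast (DNA repair pathway); compound treatment; growth inhibition vs vehicle ctrl.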

[2] = NCI Yeast Anticancer Drug Screen. Data for the mec2-1 strain (AID 157); conditions: S. cerevisiae mec2-1 strain, stronger effect = higher value
Outline: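 Cells of the genetically defined mec2-1 yeast strain are incubated with test compound. Inhibition of growth is calculated against vehicle-treated controls.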

[3] = NCI Yeast Anticancer Drug Screen. Data for the sgs1 mgt1 strain (AID 161);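 further: 0% = growth of cultures given vehicle only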; conditions: S. cerevisiae sgs1 mgt1 strain, stronger effect = higher value
Outline: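 Inhibition of yeast growth, normalised to vehicle-treated controls, is reported for a strain bearing genetic alterations in DNA damage repair.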

[4] = NCI Yeast Anticancer Drug Screen. Data for the cln2 rad14 strain (AID 165);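 further: 0% = growth equal to vehicle treated cultures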; conditions: S. cerevisiae cln2 rad14 strain, stronger effect = higher value
Outline: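 The screen exposed genetically defined yeast (cln2 rad14) to test compounds and scored growth inhibition relative to vehicle-treated controls.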

[5] = NCI Yeast Anticancer Drug Screen. Data for the bub3 strain (AID 167); conditions: S. cerevisiae bub3 mutant strain, stronger effect = higher value
Outline: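 Yeast carrying a defined mutation is treated with each compound, and growth is compared with that of vehicle-exposed cells to give inhibition.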

[6] = NCI Yeast Anticancer Drug Screen. Data for the mlh1 rad18 strain (AID 175); conditions: S. cerevisiae mlh1 rad18 strain growth inhibition, stronger effect = higher value
Outline: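 Compound-treated yeast growth, normalised to vehicle controls. Strain bears defined DNA repair mutations.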

[7] = at 5.0 µM (retest, dose inferred, filed as 0.5)
[8] = at 50.0 µM (retest, dose inferred, filed as 5.0)

| Structure (SMILES) | growth inhibition [1, 7] | growth inhibition [1, 8] | growth inhibition ([1]; at 50.0 µM) | growth inhibition [2, 7] | growth inhibition [2, 8] | growth inhibition ([2]; at 50.0 µM) | growth inhibition [3, 7] | growth inhibition [3, 8] | growth inhibition ([3]; at 50.0 µM) | growth inhibition [4, 7] | growth inhibition [4, 8] | growth inhibition ([4]; at 50.0 µM) | growth inhibition [5, 7] | growth inhibition [5, 8] | growth inhibition ([5]; at 50.0 µM) | growth inhibition [6, 7] | growth inhibition [6, 8] | growth inhibition ([6]; at 50.0 µM) |
| --- | --- | --- | --- | --- | --- | --- | --- | --- | --- | --- | --- | --- | --- | --- | --- | --- | --- | --- |
| CC(C(O)Cc1ccccc1)N(C)N=Nc1ccc([N+](=O)[O-])cc1 (configuration not stated) | 35% | 84% (active) | 64.3% | 18% | 59% | 61.6% | 24% | 91% (active) | 85.7% (active) | 21% | 86% (active) | 28.3% | 23% | 92% (active) | 72.7% (active) | 51% | 89% (active) | 78.5% (active) |
| O=C(O)C1C(C(=O)O)C2C(=O)C=CC1N2Cc1ccccc1 (configuration not stated) | 11% | 46% | 79.8% (active) | 1% | 61% | 81.2% (active) | 5% | 65% | 78.5% (active) | -8% | 31% | 46.3% | 21% | 73% (active) | 91.4% (active) | 3% | 76% (active) | 87.8% (active) |
| O=C(CCCN1CCc2[nH]c3cc(F)ccc3c2C1)c1ccc(F)cc1 | -11% | 97% (active) | 84.8% (active) | -12% | 98% (active) | 68% | -7% | 98% (active) | 90% (active) | -9% | 94% (active) | 84.4% (active) | -30% | 98% (active) | 91.7% (active) | 12% | 99% (active) | 85.6% (active) |
| Cc1c[nH]c(=O)n(CC(=O)C2CCC3C4CCC5=CC(=O)CCC5(C)C4CCC23C)c1=O (configuration not stated) | 11% | 30% | 48.2% | 0% | -11% | 43.6% | -1% | 26% | 47.4% | -1% | 4% | 46.6% | 0% | 17% | 41.1% | 1% | 20% | 43.3% |
| C/C(=N/NC(N)=S)C(CN1CCOCC1)C(C1=C(O)c2ccccc2OC1)c1ccccc1 (configuration not stated) | 26% | 26% | 75% (active) | 28% | 28% | 71.8% (active) | 24% | 24% | 80.9% (active) | 6% | 6% | 75.4% (active) | 24% | 24% | 71% (active) | 26% | 26% | 77.7% (active) |
| COc1cc2c(cc1OC)C(=O)C(C)(c1ccccc1)NC2 (configuration not stated) | 20% | 2% | 91.9% (active) | 9% | 42% | 98.8% (active) | 3% | -1% | 92.4% (active) | 10% | 56% | 99.5% (active) | 2% | 31% | 97.3% (active) | 4% | -3% | 97.8% (active) |
| Cc1c(N2CCCC2)cc2c(c1NC(=O)c1ccccc1Cl)C(C)(C)CC2(C)C | 11% | 95% (active) | 82.8% (active) | -2% | 89% (active) | 59.5% | 20% | 85% (active) | 73.2% (active) | 0% | 91% (active) | 79.3% (active) | 10% | 80% (active) | 90.7% (active) | 22% | 91% (active) | 80.2% (active) |
| Cc1ccc(N=C(N)Nc2ccc(C)cn2)nc1 | 6% | 78% (active) | 84.5% (active) | 2% | 68% | 77.9% (active) | 4% | 69% | 44.6% | 19% | 74% (active) | 40% | -5% | 70% (active) | 79.3% (active) | 5% | 72% (active) | 41.5% |
| COC(CC[P+](c1ccccc1)(c1ccccc1)c1ccccc1)(C(=O)c1ccccc1)c1ccccc1 (configuration not stated) | 91% (active) | 99% (active) | 98.7% (active) | 97% (active) | 99% (active) | 99.7% (active) | 88% (active) | 99% (active) | 99.8% (active) | 90% (active) | 99% (active) | 98.8% (active) | 94% (active) | 100% (active) | 99.7% (active) | 92% (active) | 100% (active) | 99.5% (active) |
| CCCCCCCCCCCCCCCCCCSSCCCCCCCCCCCCCCCCCC | 1% | -3% | 36.1% | 1% | 4% | 14.9% | -3% | -3% | -0.8% | -4% | 4% | 80.9% (active) | 2% | 1% | 15.6% | -3% | -7% | -16.1% |
| O=C1c2ccccc2C(=O)c2c(Nc3cc4c5c(ccc6c7ccc8c9c(cc(Nc%10cccc%11c%10C(=O)c%10ccccc%10C%11=O)c(c3c56)c97)-c3ccccc3C8=O)C(=O)c3ccccc3-4)cccc21 | 1% | 15% | 16.9% | -5% | -3% | 44% | 2% | -3% | -1.9% | -6% | 4% | 40.8% | -11% | 6% | 3.1% | -13% | -4% | -4.35% |
| CC(C)N(CC(=O)c1ccc2cc(Cl)c3ccccc3c2c1)C(C)C | 20% | 97% (active) | 99% (active) | 34% | 98% (active) | 98.6% (active) | 79% (active) | 98% (active) | 98.8% (active) | 8% | 98% (active) | 98.2% (active) | 32% | 97% (active) | 98.5% (active) | 39% | 98% (active) | 98.5% (active) |
| CC(CO)(CO)Cc1ccccc1 | 1% | -6% | 96.5% (active) | -2% | 6% | 97.9% (active) | 0% | -5% | 80.5% (active) | -3% | -4% | 92.3% (active) | -1% | 1% | 94% (active) | 2% | -3% | 93.2% (active) |
| CCCCCCCCCCCCCCCC(=O)NCC[N+](C)(CC)CC | -32% | 0% | 57.4% | -6% | -11% | 27.4% | -4% | 30% | 72.2% (active) | 1% | -15% | 17.9% | 2% | 19% | 10.5% | -8% | 7% | 29.5% |
| COC(=O)N/N=C(\c1ccc(O)cc1)C(C)C1(O)C(=O)Nc2ccccc21 (configuration not stated) | -16% | 35% | -19.5% | 6% | 20% | 7.45% | 7% | 26% | 16.9% | -2% | 23% | -30.2% | 1% | 34% | -0.8% | -3% | 28% | 14.2% |
| CC(Nc1ccc(Cl)c(Cl)c1)c1ccncc1 (configuration not stated) | 1% | 98% (active) | 85.8% (active) | -36% | 95% (active) | 85.8% (active) | -26% | 98% (active) | 79.8% (active) | 32% | 98% (active) | 83.9% (active) | -47% | 99% (active) | 86% (active) | -1% | 98% (active) | 82.6% (active) |
| Cc1cc2c(c3c1C(=O)CC3)C(C)(C)CC2(C)C | 1% | 77% (active) | 2.9% | -1% | 76% (active) | 9.15% | 1% | 70% (active) | 1.65% | -2% | 78% (active) | -4.5% | 25% | 92% (active) | 70.2% (active) | -3% | 64% | 6.05% |
| C(=[CH]/[Sn]([c]1ccccc1)([c]1ccccc1)[c]1ccccc1)/c1ccccc1 | 96% (active) | 88% (active) | 94.8% (active) | 95% (active) | 94% (active) | 98.4% (active) | 98% (active) | 92% (active) | 96.2% (active) | 92% (active) | 86% (active) | 95% (active) | 97% (active) | 85% (active) | 99.2% (active) | 97% (active) | 84% (active) | 94.1% (active) |
| Cc1c2ccnc(-c3ccc(F)cc3)c2cc2c1[nH]c1ccccc12 | -3% | 1% | -0.35% | -14% | 15% | -14.4% | -26% | 48% | 65.8% | 7% | 17% | -35.9% | -2% | 1% | -17.1% | -3% | 11% | -5.15% |
